From PubChem BioAssay (NCI) come the findings set out here.

This is part of a sample that, as a whole, favours compounds with a hit. Of some 83,000 tested, about 20% had one in any assay.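 Results are percent growth after 48 hours of single-concentration exposure. 100 means growth as in untreated cells, lower positive values show inhibition; negative values down to -100 show cell death.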 Unmarked numbers belong to inactive results. Active and inactive are the calls of the source. Rule for the calls: active = growth percent below 10; inactive = the rest.

One experiment relates to IGROV1 ovarian. In words: NCI-60 one-dose screen, 48 h (100 = growth as untreated, 0 = no growth, -100 = all killed). Conditions: 10 µM unless noted.
As to `Cc1cc(NCCCNc2ccnc3cc(Cl)ccc23)nc(N2CCN(C)CC2)n1`, the growth was 83.1%.
Regarding `CCCc1cc(=O)n2c(C(=O)Nc3ccccc3OC)c(C(=O)Nc3ccc(F)cc3)sc2n1`, the growth is -12.6% [30 µM] (active).
Consider `N#Cc1cccc(/C=C(/C(=O)c2ccccc2)c2ccccc2)c1`, for which the growth is 73.8%.
For `CCC1(c2ccccc2)Oc2ccccc2-n2c(C#N)c3ccccc3c2C1=O` (centres undefined), the growth is 93.9%.
Regarding `C/C(=N/N=C(N)N)c1ccc(N)cc1`, the growth was -12.3% (active).
Still for that read-out and setting: the value for `CC(C)c1nc(N(C)S(C)(=O)=O)nc(-c2ccc(F)cc2)c1/C=C/[C@@H](O)C[C@@H](O)CC(=O)O` was 105%; that for `COc1ccc(/C=C(\C#N)c2ccccc2)cc1` was 87.9%.
Regarding `Fc1ccc([C@@H]2CCNC[C@H]2COc2ccc3c(c2)OCO3)cc1`, the growth was 72%.
For `COc1cc(/C=C/C(=O)c2c(-c3ccc(F)cc3)nc3sc(C)nn23)cc(OC)c1OC`, the growth was 28.7%.
Turning to `CCC(C)CC(CC)NCCN1CCN(C(CC)CC(C)CC)C1=S` (centres undefined), the growth is 52.7%.
Regarding `COc1cccc(-c2nnc(N)o2)c1`, the growth was 102%.
In the case of `CCCCSc1cc(C)nc(N)n1`, the growth was 100%.
On to `Cc1ccsc1/C=C/C1=NCCCN1C`, for which the growth is 101%.
As for `Nc1c2ccccc2nc2ccccc12` (tested in a mixture with another compound), the growth is 22.9%.
On the same count and under the same terms, the value for `COc1cc(/C=C/C(=O)c2c(-c3ccc(Cl)cc3)nc3sc(C)nn23)cc(OC)c1OC` was 89.7%; that for `CCCCc1nc(Cl)c(CO)n1Cc1ccc(-c2ccccc2-c2nn[nH]n2)cc1` was 104%; that for `CN(CCOc1ccc(CC2SC(=O)NC2=O)cc1)c1ccccn1` (centres undefined) was 97.9%.
As for `N#Cc1c2ccccc2c2n1-c1ccccc1OC(c1ccccc1)C2=O` (centres undefined), the growth was 43%.
For `Nc1nc(N)c([N+](=O)[O-])c(=O)[nH]1`, the growth is 110%.
Same read-out and setting: for `Cc1c(C(N)=O)sc2ncn(Cc3ccccc3)c(=O)c12` the value was 2.39% (active); for `CC(=O)O[C@H]1C(=O)[C@@]2(C)C([C@H](OC(=O)c3ccccc3)[C@]3(O)C[C@H](OC(=O)[C@H](O)[C@@H](NC(=O)c4ccccc4)c4ccccc4)C(C)=C1C3(C)C)[C@]1(OC(C)=O)CO[C@@H]1C[C@@H]2O` (some centres undefined), 42%; for `CC1(C)OC(=O)C(=Cc2ccccc2Br)C(=O)O1`, 102%.
For the molecule `COC1CC2CCC(C)C(O)(O2)C(=O)C(=O)N2CCCCC2C(=O)OC(C(C)CC2CCC(O)C(OC)C2)CC(=O)C(C)C=C(C)C(O)C(OC)C(=O)C(C)CC(C)/C=C/C=C/C=C1C` (centres undefined), the growth is 15.5%.
Same read-out and setting: the value for `COc1cc([C@@H]2c3cc4c(cc3C(O[C@@H]3O[C@@H]5CO[C@@H](c6cccs6)OC5[C@H](O)[C@H]3O)C3COC(=O)[C@@H]32)OCO4)cc(OC)c1O` (some centres undefined) was -5.65% (active); that for `Cn1c(=O)c2nc(SCc3ccccc3)n(C)c2n(C)c1=O` was 139%; that for `O=c1cc(-c2cccnc2)oc2c1ccc1ccccc12` was 84.8%.
Take `C/C(=N\N1CC(=O)NC1=O)c1ccc([N+](=O)[O-])o1`: the growth was 99.6%.
The same measure, in the same setting: for `NC(N)=N/N=C(/c1ccccc1)c1ccc(Cl)cc1` the value was 18.7%.
Take `N#Cc1ccc(NC(=O)Nc2ccc(Oc3ccc(NC(=O)Nc4ccc(C#N)cc4)cc3)cc2)cc1`: the growth is -21.5% (active).
The same measure, in the same setting: for `Cc1c(NCc2nnc3n(Cc4ccccc4)c(=O)c4c5c(sc4n23)CCCC5)c(=O)n(-c2ccccc2)n1C` the value was 79.2%.
On to `O=C(Nc1ccc(OCc2nnc(-c3ccccc3)o2)c(F)c1)Nc1ccc(Cl)c(C(F)(F)F)c1`, for which the growth is 36.3%.
Regarding `Cc1cc(N2CCOCC2)nc(N2CCOCC2)n1`, the growth was 76.6%.
For `COc1cc2c(C#N)n3c(c2cc1OC)C(=O)C(c1ccccc1)Oc1ccccc1-3` (centres undefined), the growth was 58.3%.
Regarding `O=[N+]([O-])c1ccc(N/N=C\c2ccccc2[N+](=O)[O-])nc1`, the growth is 106%.
Take `CO[C@H]1CC(O[C@@H]2/C(C)=C/C[C@@H]3C[C@@H](C[C@]4(CC[C@H](C)[C@@H](C5CCCCC5)O4)O3)OC(=O)[C@@H]3C=C(C)/C(=N/O)[C@H]4OC/C(=C\C=C\[C@@H]2C)[C@]43O)O[C@@H](C)C1O` (some centres undefined): the growth is -47.4% (active).
Regarding `COc1ccc(OC)c(NC(=O)c2cc3oc4ccccc4c3cc2O)c1`, the growth was 56.1%.
For `C=C1CC[C@@H]2[C@](C)(COC(C)=O)[C@H](OC(C)=O)CC[C@@]2(C)[C@@H]1CC(Nc1ccc(S(=O)(=O)Nc2cc(C)on2)cc1)C1=CCOC1=O` (some centres undefined), the growth is 62.6%.

A further experiment concerns OVCAR-3 ovarian. Described as above. Conditions: 10 µM unless noted.
As to `Cc1cc(NCCCNc2ccnc3cc(Cl)ccc23)nc(N2CCN(C)CC2)n1`, the growth was 80%.
For the molecule `CCCc1cc(=O)n2c(C(=O)Nc3ccccc3OC)c(C(=O)Nc3ccc(F)cc3)sc2n1`, the growth is 51.3% [30 µM].
Take `N#Cc1cccc(/C=C(/C(=O)c2ccccc2)c2ccccc2)c1`: the growth is 36.4%.
On to `CCC1(c2ccccc2)Oc2ccccc2-n2c(C#N)c3ccccc3c2C1=O` (centres undefined), for which the growth was 103%.
As to `C/C(=N/N=C(N)N)c1ccc(N)cc1`, the growth is 93.1%.
Still for that read-out and setting: for `CC(C)c1nc(N(C)S(C)(=O)=O)nc(-c2ccc(F)cc2)c1/C=C/[C@@H](O)C[C@@H](O)CC(=O)O` the value was 99.4%; for `COc1ccc(/C=C(\C#N)c2ccccc2)cc1`, 95.1%; for `Fc1ccc([C@@H]2CCNC[C@H]2COc2ccc3c(c2)OCO3)cc1`, 81.3%.
The same measure, in the same setting: the value for `COc1cc(/C=C/C(=O)c2c(-c3ccc(F)cc3)nc3sc(C)nn23)cc(OC)c1OC` was -16.4% (active); that for `CCC(C)CC(CC)NCCN1CCN(C(CC)CC(C)CC)C1=S` (centres undefined) was 39.5%; that for `COc1cccc(-c2nnc(N)o2)c1` was 90.4%.
Same read-out and setting: for `CCCCSc1cc(C)nc(N)n1` the value was 103%; for `Cc1ccsc1/C=C/C1=NCCCN1C`, 108%.
As to `Nc1c2ccccc2nc2ccccc12` (tested in a mixture with another compound), the growth is 32.6%.
For `COc1cc(/C=C/C(=O)c2c(-c3ccc(Cl)cc3)nc3sc(C)nn23)cc(OC)c1OC`, the growth was 88.4%.
Still for that read-out and setting: for `CCCCc1nc(Cl)c(CO)n1Cc1ccc(-c2ccccc2-c2nn[nH]n2)cc1` the value was 111%; for `CN(CCOc1ccc(CC2SC(=O)NC2=O)cc1)c1ccccn1` (centres undefined), 110%; for `N#Cc1c2ccccc2c2n1-c1ccccc1OC(c1ccccc1)C2=O` (centres undefined), 41.1%.
Take `Nc1nc(N)c([N+](=O)[O-])c(=O)[nH]1`: the growth was 108%.
`Cc1c(C(N)=O)sc2ncn(Cc3ccccc3)c(=O)c12`: the growth was 104%.
Still for that read-out and setting: for `CC(=O)O[C@H]1C(=O)[C@@]2(C)C([C@H](OC(=O)c3ccccc3)[C@]3(O)C[C@H](OC(=O)[C@H](O)[C@@H](NC(=O)c4ccccc4)c4ccccc4)C(C)=C1C3(C)C)[C@]1(OC(C)=O)CO[C@@H]1C[C@@H]2O` (some centres undefined) the value was -9.4% (active); for `CC1(C)OC(=O)C(=Cc2ccccc2Br)C(=O)O1`, 106%; for `COC1CC2CCC(C)C(O)(O2)C(=O)C(=O)N2CCCCC2C(=O)OC(C(C)CC2CCC(O)C(OC)C2)CC(=O)C(C)C=C(C)C(O)C(OC)C(=O)C(C)CC(C)/C=C/C=C/C=C1C` (centres undefined), 50%.
Turning to `COc1cc([C@@H]2c3cc4c(cc3C(O[C@@H]3O[C@@H]5CO[C@@H](c6cccs6)OC5[C@H](O)[C@H]3O)C3COC(=O)[C@@H]32)OCO4)cc(OC)c1O` (some centres undefined), the growth is -54% (active).
Same read-out and setting: the value for `Cn1c(=O)c2nc(SCc3ccccc3)n(C)c2n(C)c1=O` was 117%.
On the same count and under the same terms, for `O=c1cc(-c2cccnc2)oc2c1ccc1ccccc12` the value was 76.5%.
As to `C/C(=N\N1CC(=O)NC1=O)c1ccc([N+](=O)[O-])o1`, the growth was 102%.
For `NC(N)=N/N=C(/c1ccccc1)c1ccc(Cl)cc1`, the growth is 5.42% (active).
For `N#Cc1ccc(NC(=O)Nc2ccc(Oc3ccc(NC(=O)Nc4ccc(C#N)cc4)cc3)cc2)cc1`, the growth was 11.1%.
Still for that read-out and setting: the value for `Cc1c(NCc2nnc3n(Cc4ccccc4)c(=O)c4c5c(sc4n23)CCCC5)c(=O)n(-c2ccccc2)n1C` was 87.3%; that for `O=C(Nc1ccc(OCc2nnc(-c3ccccc3)o2)c(F)c1)Nc1ccc(Cl)c(C(F)(F)F)c1` was 15.4%; that for `Cc1cc(N2CCOCC2)nc(N2CCOCC2)n1` was 107%.
The same measure, in the same setting: for `COc1cc2c(C#N)n3c(c2cc1OC)C(=O)C(c1ccccc1)Oc1ccccc1-3` (centres undefined) the value was 53.2%; for `O=[N+]([O-])c1ccc(N/N=C\c2ccccc2[N+](=O)[O-])nc1`, 109%.
The same measure, in the same setting: for `CO[C@H]1CC(O[C@@H]2/C(C)=C/C[C@@H]3C[C@@H](C[C@]4(CC[C@H](C)[C@@H](C5CCCCC5)O4)O3)OC(=O)[C@@H]3C=C(C)/C(=N/O)[C@H]4OC/C(=C\C=C\[C@@H]2C)[C@]43O)O[C@@H](C)C1O` (some centres undefined) the value was -98.3% (active); for `COc1ccc(OC)c(NC(=O)c2cc3oc4ccccc4c3cc2O)c1`, 137%.
Take `C=C1CC[C@@H]2[C@](C)(COC(C)=O)[C@H](OC(C)=O)CC[C@@]2(C)[C@@H]1CC(Nc1ccc(S(=O)(=O)Nc2cc(C)on2)cc1)C1=CCOC1=O` (some centres undefined): the growth is 7.95% (active).
